Structures are written as SMILES. Among all 92,000 compounds or so, about 1,200 (1.3%) were called active. The sample holds actives, similar compounds and a random draw of the others, so the mix is not that of the screen. A number with no mark means an inactive call.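 The calls were made as follows: active = activation above the mean of all tested compounds plus 3 SD (cut at about 9.5% in these data); inactive = the rest.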

Our source for the activation values is PubChem BioAssay AID1117267 (The Scripps Research Institute Molecular Screening Center, 2014).

This experiment in a line: compounds raising TTR promoter-driven luciferase – cell-based, luminescence, SH-SY5Y, TTR promoter Gaussia luciferase, primary screen (AID 1117267).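 Also: cells exposed to compounds for one day before reading; 0% = median of all test compound wells on the plate.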 Particulars: at 16.7 µM, active compounds read high, 100% = recombinant luciferase protein wells.
For the molecule `O=C1CN(C(=O)COC(=O)C2CC(=O)N(Cc3ccco3)C2)c2ccccc2N1` (stereo not drawn), the activation is 12.4% (active).

With `COC(=O)C[C@@H]1C=C[C@@H](NS(=O)(=O)c2cccc(OC)c2)[C@@H](CO)O1`, the activation is 2.56%.

For the molecule `COC[C@@H]1CCCN1c1ccc2c(c1)O[C@H](C)CCN(C1CC1)S2(=O)=O`, the activation is 1.42%.

As to `O=c1ccnc(Nc2ccc(Cl)cc2)[nH]1`, the activation was 1.51%.

On to `COc1cccc(C2CC(c3cccs3)=NN2C(=O)CSC2=NCCS2)c1OC` (stereo not drawn), for which the activation was -2.03%.

Turning to `Brc1ccc(/C=N/N2CCN(C3c4ccccc4-c4ccccc43)CC2)s1`, the activation was 19.4% (active).

For the molecule `Cc1ccc(CN2CCCOCCS2(=O)=O)cc1`, the activation was 11.7% (active).

As for `O=C(NCCCNC(=O)c1ccccc1Cl)c1cnccn1`, the activation was 17.1% (active).

For the molecule `CC(NC(=O)C(C)(C)C)C(c1cccs1)N1CCN(Cc2ccccc2)CC1` (stereo not drawn), the activation was -0.04%.

With `Cc1ccccc1Nc1c([N+](=O)[O-])ccc2nonc12`, the activation was -2.33%.

On to `O=C1CC(c2ccc3c(c2)OCO3)N=C2N(CC3CC3)C/C(=C/c3ccccc3)N12` (stereo not drawn), for which the activation is -0.26%.

Take `CC(C)(C)C1CCC(OC(=O)CCC(=O)Nc2ccccc2)CC1` (stereo not drawn): the activation was 20.6% (active).

`C/C(CC(=O)Nc1ccc(N(C)C)cc1)=N\NC(=O)c1ccccc1F`: the activation was 15.4% (active).

Regarding `O=C(CCc1n[nH]c(=O)[nH]c1=O)N/N=C/c1ccc(Br)o1`, the activation is 3.17%.

Turning to `CCOCCn1c(-c2ccccc2)nc2ccccc21`, the activation is 0.16%.

In the case of `O=C(Cc1ccccc1)Nc1cccc(NC(=O)c2ccccc2)c1`, the activation is -1.17%.

`N#Cc1c(N2CCCCC2)nc(N)c2c(N)nc(SCC(=O)O)cc12`: the activation is 0.31%.

Regarding `CC(=O)Oc1ccccc1C1=NN(C(C)=O)C(c2ccccc2)C1` (stereo not drawn), the activation was 1.26%.

For `O=C(N=C1SC2CS(=O)(=O)CC2N1Cc1ccccc1)c1ccccc1` (stereo not drawn), the activation is 1.31%.

As for `COc1cc(N2C(=O)CC3(CCCC3)CC2=O)cc(OC)c1OC`, the activation was 11.7% (active).

Consider `C=C(C)CNC(=S)N/N=C/c1ccccc1OCC(=O)O`, for which the activation is 8.68%.

`COc1ccc(CCNC(=O)C(Sc2ccccn2)c2ccccc2)cc1OC` (stereo not drawn): the activation is 1%.

Take `CCOC(=O)COc1ccc([N+](=O)[O-])cc1`: the activation is 0.43%.

For the molecule `COC(=O)c1sc(N)c(C(=O)OC)c1COC(=O)CNS(=O)(=O)c1ccc(C)cc1`, the activation is -1.81%.

In the case of `CCCCCc1ccc(-c2cn(Cc3ccc4ccccc4c3)nn2)cc1`, the activation was 10.7% (active).

Consider `CCOc1c(OC)cccc1C(=O)NCC1(c2ccccc2)CCCC1`, for which the activation is -2%.

For `O=C1CN(C(=O)COC(=O)/C=C/c2ccc(F)cc2)c2ccccc2N1`, the activation was 0.24%.

As for `O=C(COc1ccc(Cl)cc1Cl)NCCCNC(=O)c1cnccn1`, the activation is 1.09%.

As for `COc1ccc(-c2cc3ccc(OCc4nn[nH]n4)cc3oc2=O)cc1`, the activation is 0.67%.

`CCC(C)NCCOCCOc1ccc(Br)cc1C` (stereo not drawn): the activation is 4.02%.

Turning to `CCN(C(=O)COC(=O)c1ccccc1O)c1cccc2ccccc12`, the activation is -1.17%.

On to `Cc1cc(C)c(C#N)c(N2CCC(C(N)=O)CC2)n1`, for which the activation is 14.3% (active).

Consider `CC(NC(=O)CCCC1CCCCC1)c1ccc(S(N)(=O)=O)cc1` (stereo not drawn), for which the activation was -0.93%.

Regarding `CC1=C(C(=O)N2CCOCC2)CC(CC(=O)NCc2cccc3ccccc23)C(=O)N1CCC1=CCCCC1` (stereo not drawn), the activation is 3.82%.

With `Cc1ccsc1C(=O)OCC(=O)NCCc1ccccc1`, the activation is 2.82%.

For the molecule `Cc1ccccc1CN1CCCCC(NC(=O)Nc2ccccc2F)C1=O` (stereo not drawn), the activation is -2.49%.

As for `Nc1ccc2c(c1)C(O)c1ccc(Cl)cc1-2` (stereo not drawn), the activation is -0.84%.

In the case of `CC(C)(C)OC(=O)N/N=C/c1cn(-c2ccccc2)nc1-c1cccnc1`, the activation is -1.28%.

Take `O=C(Nc1cccc(O)c1)c1ccc(C(=O)c2ccccc2)o1`: the activation was 15.8% (active).

Turning to `Cn1c(=O)c2cc(S(=O)(=O)NCCC(=O)Nc3ccc(F)cc3F)ccc2n(C)c1=O`, the activation was 0.89%.

On to `C=CCN(C(=O)Nc1ccc2c(c1)nc(C)n2C)c1ccccc1`, for which the activation is 5.19%.

Turning to `COc1ccc(-n2ncc3c2CC(C)(C)CC3NC(=O)CCc2c(C)noc2C)cc1` (stereo not drawn), the activation is -1.69%.

Consider `O=C1NC(=Nc2ccc(Cl)cc2)SC1Cc1cccc(Cl)c1Cl` (stereo not drawn), for which the activation was -2.63%.

In the case of `CCC(C)C(=O)Nc1ccccc1N1CCN(c2ccc(F)cc2)CC1` (stereo not drawn), the activation is 1.32%.

As to `CCOC(=O)C1=C(O)CSC1=Nc1cccc(Cl)c1`, the activation is -2.26%.

On to `CCOC(=O)c1c(C)oc2cc(Sc3ccccc3)c(O)c(O)c12`, for which the activation was -2.74%.

As to `O=C(NNC(=O)c1cc(S(=O)(=O)N2CCCCC2)ccc1Cl)c1ccccc1O`, the activation was 11.9% (active).

In the case of `Cc1nc(-c2ccc(Cl)cc2)sc1C(=O)NN`, the activation is 35.4% (active).

Turning to `Cc1ccc(-c2cc(C(F)(F)F)n3ncc(C(=O)N4CCCCC4c4cccnc4)c3n2)cc1` (stereo not drawn), the activation is 0.13%.

As for `O=C1CN(C(=O)COc2c(Cl)cccc2Cl)c2ccccc2N1`, the activation is -1.21%.

In the case of `COc1ccccc1C(=O)NC(=S)Nc1ccccc1N1CCCCC1`, the activation was 1.44%.

On to `CCC(C)C(=O)Nc1cc([N+](=O)[O-])ccc1Cl` (stereo not drawn), for which the activation was 0.38%.

As to `Cc1ccc(-n2c(SCC(=O)Nc3ccc4c(c3)OCO4)nnc2-c2ccccn2)cc1`, the activation was -2.71%.

Regarding `O=C1CC(Sc2ncn[nH]2)C(=O)N1c1ccccc1` (stereo not drawn), the activation was -1.83%.

As to `COC(=O)[C@@]12C[C@@H](CC(=O)N3CCCCC3)C(=O)N(Cc3ccc4c(c3)OCO4)C1=CCC(C)(C)C2`, the activation is -2.52%.

`CC1CCN(S(=O)(=O)c2ccc(S(=O)(=O)NCc3cccnc3)cc2)CC1`: the activation is 1.06%.

`Cc1ccc(SCC(=O)c2sc(-c3ccccc3)nc2C)cc1`: the activation is 4.57%.

For `O=C(CSc1nc2cccc(F)c2c(=O)n1-c1ccccc1)Nc1ccc2c(c1)CCC2`, the activation was -1.17%.

Turning to `CC(=O)OCc1cc(=O)n(C)c(=O)n1C`, the activation was 1.42%.

Regarding `COc1ccc(C(=O)C(C)OC(=O)c2cccc(S(=O)(=O)Nc3c(C)n(C)n(-c4ccccc4)c3=O)c2)cc1` (stereo not drawn), the activation is 0.13%.

Regarding `Cc1c(NS(=O)(=O)c2ccc(NC3CCCC3)c([N+](=O)[O-])c2)c(=O)n(-c2ccccc2)n1C`, the activation is 12.5% (active).

For `CSCCC(c1nnnn1Cc1ccccc1)N1CCN(C/C=C/c2ccccc2)CC1` (stereo not drawn), the activation is -2.08%.

Take `O=S1(=O)CCOC[C@H](CC2CCCCC2)N1Cc1ccc(F)cc1`: the activation is 0.81%.

For the molecule `COc1cc(NC(=S)N2CCCC(C)C2)cc(OC)c1OC` (stereo not drawn), the activation was 4.11%.

Take `N#Cc1ccc(CSc2nnc3ccccn23)cc1`: the activation is -0.39%.

Take `CCOC(=O)c1c(NC(=S)Nc2ccccc2C)sc2c1CCC2`: the activation was 1.24%.

With `CCCCCc1ccc(-c2ccc(OCC)cc2)nc1`, the activation is 1.61%.

Regarding `COc1cc(/C=N/N2CCN(c3ccccc3)CC2)ccc1OC(C)=O`, the activation was 1.16%.

Consider `COc1ccccc1N1CCN(Cc2cc(OC)c3c(c2)OCO3)CC1`, for which the activation was 16.9% (active).

As for `CN(C)CCNC(=O)Cc1ccc([N+](=O)[O-])cc1`, the activation was 0.61%.

On to `COc1cccc2cc(/C(C)=N/NC(=O)c3ccco3)oc12`, for which the activation was 1.86%.

On to `C=CCN(Cc1nc(-c2cc(OC)c3c(c2)OCO3)oc1C)C1CCS(=O)(=O)C1` (stereo not drawn), for which the activation was -0.47%.

As for `COc1cc(C(C)=O)ccc1OC(C)C(=O)Nc1ccc(S(=O)(=O)N2CCCC2)cc1` (stereo not drawn), the activation is 10% (active).

Take `O=C1c2cccc(OCC(=O)N3N=C(c4cccs4)CC3c3ccc(F)cc3)c2CCN1Cc1ccccc1` (stereo not drawn): the activation is 11.2% (active).

On to `COc1ccc(N(C)C(=O)C2CCN(S(=O)(=O)c3cccc4nsnc34)CC2)cc1`, for which the activation is -0.63%.

For `Cc1cc(C)n2ncc(C(=O)Nc3ccc4c(c3)OCCO4)c2n1`, the activation is 2.76%.

With `CC(=O)NC1(c2ccc(F)cc2)CCN(C(=O)c2c(F)cccc2F)CC1`, the activation is 0.91%.

Regarding `C=CCN1C(=O)C2(OCCCO2)c2cccc(Cl)c21`, the activation is 0.94%.

With `CCN(CC)CCCN=C(N)N`, the activation was -0.95%.

As for `O=C(NNS(=O)(=O)c1ccccc1)c1cnn(-c2ccc(Cl)cc2)c1C(F)(F)F`, the activation was -0.1%.

As to `O=C(CCC(=O)c1cccs1)NC1CCCCCC1`, the activation was -2.1%.

On to `COc1ccc2c(CC(=O)OCC(=O)NC(N)=O)coc2c1`, for which the activation is 1.14%.

As for `CCOC(=O)c1c(C)oc2ccc(OCC(=O)N(CC)CC)cc12`, the activation was 0.72%.

With `N=c1ccn(CC(=O)NC(N)=O)c2ccccc12`, the activation was 10.4% (active).

Take `CC1CN(C(=S)Nc2ccc(Br)cc2Cl)CC(C)O1` (stereo not drawn): the activation is -0.06%.

Turning to `C/C(=C\C(=O)c1ccccc1)Nc1cccc(O)c1`, the activation was -1.23%.

For `N#CCc1c[nH]c2ccc([N+](=O)[O-])cc12`, the activation is 1.86%.

On to `CCCCN(C)CCNC(=O)C1CCCN(S(=O)(=O)c2cccc3nsnc23)C1` (stereo not drawn), for which the activation was 14.2% (active).

With `O=C(NCc1ccc(Cl)cc1)C1CCN(S(=O)(=O)c2cccs2)CC1`, the activation is -1.39%.

As to `CC(=O)c1ccc2c(c1)OCCOCCOc1ccc(C(C)=O)cc1OCCOCCO2`, the activation was 1.09%.

With `Cc1noc(C)c1S(=O)(=O)NCCc1ccc(S(N)(=O)=O)cc1`, the activation was 13.7% (active).

`COCCNC(=O)C1CCN(C(=O)C2CC(=O)N(c3ccc(C)cc3)C2)CC1` (stereo not drawn): the activation was 3.12%.

On to `O=C(CSc1n[nH]c(-c2cccnc2)n1)Nc1ccc(Cl)cc1`, for which the activation was -0.75%.
